# Screening results deposited in PubChem by several laboratories.
# PfGluPho inh: PfG6PD (Plasmodium falciparum) enzyme inhibition. PfGluPho enzyme, NADPH resazurin-diaphorase fluorescence. inhibition, % at 20 µM. 350,000 tested, 0.78% active;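 active means inhibition reaching at least a set limit at 20 µM in the primary screen, cut at about 59% in these data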;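 further: 0% = DMSO wells with substrate and 100% = DMSO wells lacking glucose-6-phosphate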
# PfM18AAP inh: blocks P. falciparum M18 aspartyl aminopeptidase. recombinant PfM18AAP, H-Glu-NHMec fluorogenic cleavage. inhibition, % at 7.35 µM. 290,000 tested, 1.2% active. AID 1822;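 active means inhibition above the campaign mean inhibition over all tested compounds plus 3 SD, cut at about 28% in these data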;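 further: 0% = plate median of test compound wells and 100% = 2 mM ZnCl2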
# UHRF1 MBD2 ctr: human UHRF1 methylated DNA binding inhibitors. inhibition, % at 4.4 µM. UHRF1 binding to methylated oligo, TR-FRET. AID 687016. Q96T88. 370,000 tested, 0.75% active; in the data active means inhibition above about 21%;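 further: UHRF1 SRA domain binding a hemimethylated CpG hairpin DNA probe; 0% = median of test compound wells and 100% = reference inhibitor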
# MBD2 DNA inh: MBD2-methylated oligo binding inhibition. Q9UBB5. TR-FRET, MBD2 binding to methylated oligonucleotide. inhibition, % at 4.4 µM. 370,000 tested, 0.31% active; in the data active means inhibition above about 13%
# Target sequence (Q9UBB5 whole entry, looked up): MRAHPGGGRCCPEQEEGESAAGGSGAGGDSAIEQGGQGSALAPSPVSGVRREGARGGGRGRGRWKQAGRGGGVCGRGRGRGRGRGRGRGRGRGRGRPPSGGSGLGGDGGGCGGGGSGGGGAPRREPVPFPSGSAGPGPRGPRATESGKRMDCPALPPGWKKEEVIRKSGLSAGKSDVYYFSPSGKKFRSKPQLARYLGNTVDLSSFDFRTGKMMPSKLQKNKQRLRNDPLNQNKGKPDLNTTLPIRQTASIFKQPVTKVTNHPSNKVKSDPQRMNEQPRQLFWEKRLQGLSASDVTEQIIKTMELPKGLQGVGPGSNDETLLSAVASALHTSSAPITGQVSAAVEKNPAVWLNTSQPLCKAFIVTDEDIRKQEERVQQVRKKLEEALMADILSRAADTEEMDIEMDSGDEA
# PRMT1 FP inh: blocks human protein arginine methyltransferase 1; recombinant PRMT1, activity-based probe fluorescence polarization; Q99873; inhibition, % at 2.79 µM; 370,000 tested, 1.3% active;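 active means inhibition above about 21% made by adding two undisclosed values, limit read from the data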
# Starred values were filed as active, the others as inactive; x = not tested or not shown; + = active, no number. A selection: hits, their analogues and other compounds. The true share with any hit is near 3.3%.
SMILES,PfGluPho inh,PfM18AAP inh,UHRF1 MBD2 ctr,MBD2 DNA inh,PRMT1 FP inh
Cc1[nH]n(S(=O)(=O)c2ccccc2)c(=O)c1N=Nc1cccc(Cl)c1,-44.3,-14.1,33.6*,5.2,3.4
CC(C)NC(=O)CCn1nnc(-c2cccs2)n1,x,x,-4.2,-5.6,-2.4
Cn1c(=O)c(NCCc2ccccc2)c2c3c(cccc31)C(=O)c1ccccc1-2,1.4,-11.0,-45.0,-8.0,+
Cc1ccccc1-n1c(SCc2c(C)noc2C)nnc1-c1ccncc1,-4.5,-1.9,-0.5,1.8,-3.4
O=C(O)c1cccnc1SC1CC(=O)N(c2ccccc2)C1=O (stereo not drawn),-11.1,6.0,2.1,-2.2,0.0
COc1cccc(NC(=S)N(CCN(C)C)Cc2cccs2)c1,-1.4,-2.0,20.8*,7.5,-2.9
N#C/C(=C\c1ccco1)C(=O)Nn1cnnc1,-16.4,31.6*,2.6,-9.6,-0.4
CC(C)C1=CC2C3C(C(C(C)C)=CC(=O)[C@@]3(C)O)C1C(=O)C2(C)O (stereo partly drawn),x,x,0.0,-3.8,2.9
COc1ccc(CCNC(=O)CSc2nc(O)cc(=O)[nH]2)cc1OC,-5.6,0.8,0.2,0.2,2.3
COc1ccc(-c2cc(C(=O)N3CCN(c4ccccc4O)CC3)c3ccccc3n2)cc1OC,29.1,31.1*,-1.0,1.5,-0.1
CN1C(=O)C(O)(C2CCCCCC2=O)c2ccccc21 (stereo not drawn),-18.4,-6.0,-2.5,-11.6,-4.0
Cc1ccc(Nc2nnns2)cc1,59.6*,3.5,3.9,1.7,-1.8
Cc1[nH]nc2c1C(c1c[nH]c3ccccc13)C(C#N)=C(N)O2 (stereo not drawn),3.9,2.9,-6.1,-9.8,2.3
Cc1ccc(-c2nnc3ccc(SCC(=O)NCc4ccco4)nn23)cc1,1.8,8.7,21.7*,13.1,13.8
COc1ccccc1C(=O)N1CCN(C(=O)[C@H]2O[C@@H](n3cnc4c(N)ncnc43)[C@H](O)[C@@H]2O)CC1,x,x,24.1*,11.7,8.7
CC(C)C(=O)NC(=S)Nc1sc2c(c1C(N)=O)CCCC2,38.8,9.1,50.5*,5.7,10.1
Oc1ccc2ccccc2c1CNc1ccc2ccccc2c1,37.9,x,-6.3,2.6,24.9*
COC(=O)C1=C(C)N(C)C(C)=C(C(=O)OC)C1c1ccc(Cl)cc1,7.5,5.3,-2.1,-4.9,-2.6
Nc1ccc2[nH]c(=S)[nH]c2c1,25.6,x,-3.1,-3.4,5.1
CC(C)(C)c1cc[n+](C2=C([O-])c3ccccc3C(=O)/C2=N\S(=O)(=O)c2cccs2)cc1,43.9,6.0,-2.1,-10.4,1.9
O=C(Cn1nc(C(F)(F)F)cc1C1CC1)NCc1ccccc1F,21.7,3.3,21.3*,-3.0,-2.0
Cc1ccc(NC(=O)CSc2ccc(-c3ccco3)nn2)cc1,18.5,-4.2,-1.0,-0.7,6.8
COc1ccccc1-n1c(SC)nc2c(sc(=S)n2-c2ccccc2)c1=O,-5.2,2.7,-0.1,5.3,1.7
CCOC(=O)[C@]12CCC=C1N(Cc1ccccc1)C(=O)[C@H](CC(=O)NCc1ccc(C)o1)C2,x,x,3.9,6.4,23.0*
COC(=O)[C@]12C[C@H](CC(=O)N3CCCC3)C(=O)N(CCc3ccc(OC)c(OC)c3)C1=C[C@H](C(C)(C)C)O[C@@H]2C,x,x,-1.0,-2.2,-1.4
SMILES,PfGluPho inh,PfM18AAP inh,UHRF1 MBD2 ctr,MBD2 DNA inh,PRMT1 FP inh
COc1cc(C(C[N+](=O)[O-])c2c(C)[nH]c3ccccc23)ccc1O (stereo not drawn),3.3,29.3*,2.9,-2.6,6.4
CC(=O)Nc1ccc(NC(=O)CCCn2cnc3ccccc3c2=O)cc1,-1.5,-14.5,3.7,4.1,5.0
COc1cc(CCC(=O)Nc2ccc(C)c(S(=O)(=O)N(C)C)c2)cc(OC)c1OC,0.8,-8.0,21.4*,8.0,0.9
C[C@@H]1CN([C@@H](C)CO)C(=O)c2cc(Br)cnc2O[C@@H]1CN(C)Cc1ccccn1,x,x,-2.8,-6.7,2.6
COc1cc([N+](=O)[O-])ccc1NC(=O)NNC(=O)CCc1ccccc1,0.3,0.1,-2.9,-6.1,-4.1
COc1ccc2cc(CN(CCc3ccccc3)Cc3nnnn3Cc3ccco3)c(=O)[nH]c2c1,20.4,21.6,-3.0,-3.6,22.1*
COC(=O)CSC1=C(C#N)C(c2ccc(Cl)cc2)C(C(=O)OC)C(=O)N1 (stereo not drawn),7.7,4.9,22.6*,11.2,2.6
CCNC(=S)NNC(=O)c1csc(CC)c1,-13.3,30.6*,-2.5,-4.0,1.4
Cn1c(CO)cnc1-c1ccccc1,-12.7,-0.2,1.0,-1.2,3.4
CCN(CC)c1ccc(N=Cc2ccc([N+](=O)[O-])o2)cc1,69.3*,16.5,24.9*,10.0,40.8*
COC(=O)CSc1nc(N2CCOCC2)c2c(c1C#N)CC(C)(C)OC2,-24.0,5.2,0.3,-0.1,2.1
O=C(CN1CCCCC1)Nc1scc2c1c(=O)oc1ccccc12,2.4,1.7,21.0*,4.9,7.9
C=C(C)CCC(C)N1CCC(n2nccc2NC(=O)CCCc2ccccc2)CC1 (stereo not drawn),9.6,7.1,20.9*,2.0,-3.3
COc1cccc(/C=N/NC(=O)CNC(=O)C2COc3ccccc3O2)c1O (stereo not drawn),-28.4,6.3,2.9,5.3,0.3
CCn1ncc(NC(=S)Nc2ccc(OC)c(OC)c2)c1C(N)=O,17.7,27.1,-5.8,-4.8,22.4*
Cn1cc(S(=O)(=O)N2CCc3ccccc32)cc1C(=O)NC1CCCCC1,5.9,1.9,-0.8,-5.1,0.0
CC(=O)c1cc(-c2ccc3[nH]ccc3c2)c(=O)n2c1CCC2,x,x,8.1,-0.2,1.5
CCCCCCCCN1C(=O)[C@@H](CC(=O)NCCCCc2ccccc2)C[C@@]2(C(=O)OC)C1=C[C@H](C(C)(C)C)O[C@@H]2C,x,x,-0.5,-1.2,1.3
O=C(CSc1n[nH]c(=O)n1-c1ccc2c(c1)OCCO2)Nc1ccccc1,-16.1,9.1,27.4*,-2.4,-5.6
